HP1b binding inh: HTS for Inhibitors of HP1-beta Chromodomain Interactions with Methylated Histone Tails; Chromobox protein homolog 1 (Homo sapiens), P83916; AlphaScreen HP1-beta / biotin-H3K9me3 peptide binding; AID 540317, 2011; Potency, µM (highest dose often 114 µM), inactives show at the top dose activity change, negative = inhibition, actives largely listed as inhibitors; hit rate 0.56% among 390,000; also: nearly all actives have a fitted effect of over 70% in size
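Compound inhibition of the preformed complex between 50 nM HP1-beta and 50 nM biotinylated H3K9me3 peptide was read by AlphaScreen. Buffer was PBS pH 7.4 with 0.01% Tween-20. Incubations ran 30 min at room temperature, with 10 ug/mL donor/acceptor beads.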
G9a inh: qHTS Assay for Inhibitors of Histone Lysine Methyltransferase G9a; G9a H3K9 monomethylation, AlphaScreen, 2 h; Histone-lysine N-methyltransferase EHMT2 (Homo sapiens), Q96KQ7; AID 504332, 2011; Potency, µM (top dose mostly 102 µM), inactives show at the highest dose activity, negative = inhibition, actives largely listed as inhibitors; hit rate 8.8% among 350,000; also: % is scaled to controls: 0 for no effect and ±100 for the full control effect; nearly all actives have a fitted effect of over 75% in size
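G9a (20 nM) preincubated 15 min RT with compounds, then 500 nM biotinylated H3K9 peptide and 20 uM SAM added; 2 h RT reaction. Monomethyl-H3K9 product detected by AlphaScreen with anti-H3K9me1 antibody, streptavidin donor and anti-rabbit IgG acceptor beads.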
GLS inh: qHTS for Inhibitors of Glutaminase (GLS). Potency, µM (top dose mostly 45.5 µM), for the others: top-dose activity change, negative = inhibition, hits mostly inhibitors. hit rate 0.21% among 410,000. GLS enzymatic activity, qHTS titration. AID 624170, 2012; also: % is scaled to controls: 0 for no effect and ±100 for the full control effect
Target sequence (O94925 whole entry, looked up): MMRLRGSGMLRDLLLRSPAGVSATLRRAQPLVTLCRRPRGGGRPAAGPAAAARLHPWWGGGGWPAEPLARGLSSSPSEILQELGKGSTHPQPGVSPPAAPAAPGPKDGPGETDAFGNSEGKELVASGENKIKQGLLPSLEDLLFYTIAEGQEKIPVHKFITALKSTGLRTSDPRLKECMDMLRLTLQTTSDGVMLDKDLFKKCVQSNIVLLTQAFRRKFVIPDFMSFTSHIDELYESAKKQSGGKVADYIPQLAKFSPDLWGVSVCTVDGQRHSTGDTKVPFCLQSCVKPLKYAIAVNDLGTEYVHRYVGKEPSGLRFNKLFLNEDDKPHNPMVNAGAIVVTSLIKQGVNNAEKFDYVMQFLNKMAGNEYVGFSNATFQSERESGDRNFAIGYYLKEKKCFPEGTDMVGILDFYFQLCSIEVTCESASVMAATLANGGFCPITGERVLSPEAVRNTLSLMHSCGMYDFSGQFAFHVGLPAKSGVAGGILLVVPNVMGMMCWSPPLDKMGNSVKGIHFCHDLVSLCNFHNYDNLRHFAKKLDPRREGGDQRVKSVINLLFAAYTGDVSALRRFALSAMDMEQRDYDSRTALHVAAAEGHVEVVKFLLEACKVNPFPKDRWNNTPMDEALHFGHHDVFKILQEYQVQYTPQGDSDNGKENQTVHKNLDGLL
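Coupled fluorescence readout: glutamate oxidase/HRP/Amplex Red detect glutamate formed by hKGA from L-glutamine (1 mM solution added). Buffer 45 mM KH2PO4 pH 8.2, 0.02% Tween-20; reads at t0 and 30 min RT.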
JMJD2A Tudor: qHTS Assay for Inhibitors of JMJD2A-Tudor Domain. Potency, µM (top dose mostly 114 µM), for inactives: at the highest dose activity change, negative = inhibition, usual class: inhibitors. hit rate 4.4% among 390,000. Lysine-specific demethylase 4A (Homo sapiens), O75164. AID 504339, 2011. AlphaScreen JMJD2A-Tudor / H3K4me3 peptide binding; also: % is scaled to controls: 0 for no effect and ±100 for the full control effect; nearly all actives have a fitted effect of over 50% in size
BAZ2B block: qHTS Assay for Inhibitors of BAZ2B | Potency, µM (titrated, usually from 114 µM), without a hit: top-dose activity change, negative = inhibition, hits mostly inhibitors | AlphaScreen BAZ2B-H3K14Ac peptide displacement | hit rate 4.4% among 360,000; also: % is scaled to controls: 0 for no effect and ±100 for the full control effect; nearly all actives have a fitted effect of over 60% in size
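In this displacement format the biotinylated H3(5-23) peptide acetylated at Lys14 serves as ligand at 50 nM, with BAZ2B at 50 nM in PBS pH 7.4 containing 0.01% Tween-20. Donor and acceptor beads are 10 ug/mL final.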
L3MBTL1 block: qHTS Assay for the Inhibitors of L3MBTL1 | Lethal(3)malignant brain tumor-like protein 1 (Homo sapiens), Q9Y468 | AlphaScreen L3MBTL1–H3K9me1 peptide binding | Potency, µM (titrated, usually from 57.1 µM), inactives show at the top dose activity, negative = inhibition, hits mostly inhibitors | hit rate 0.66% among 230,000; also: % is scaled to controls: 0 for no effect and ±100 for the full control effect; nearly all actives have a fitted effect of over 60% in size
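Read-out is AlphaScreen signal from streptavidin donor and nickel chelate acceptor beads (10 ug/mL final each) bridging L3MBTL1 (50 nM) and biotinylated K9-monomethylated H3(1-15) peptide (75 nM), after 30 min compound exposure at room temperature.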
The depositor's hits bear a star; ? = inconclusive; / = no result given; ! = a repeat was not active; [ ] = dose if it differs, or a comment. The list is not random: actives were taken first. Their share in the collection is about 10%. Calls follow the shape of the dose curve; as a rule, active = well fitted curve in the direction sought with a large enough effect; inconclusive = small, poorly fitted or top-dose-only effect, or another doubt; inactive = no such curve, though single readings can be large; an effect the other way counts as inactive or inconclusive. Potency is read from the fitted curve at half-maximal effect.

SMILES	HP1b binding inh	G9a inh	GLS inh	JMJD2A Tudor	BAZ2B block	L3MBTL1 block
O=C(c1ccco1)N(CCCN1CCOCC1)c1nc(-c2ccc(Cl)cc2)cs1	11%	?	-1%	2%	-27%	-6%
Cc1ccc2nc(/C(C#N)=C/c3ccc(O)c(O)c3)[nH]c2c1	?	8.9µM*	?	16µM*	7.9µM*	/
Cc1cc(C)c[n+](-c2[nH]c(=O)sc2/C=N/N=C(\[O-])c2cccnc2)c1	31%	?	-5%	-7%	?	/
CCCCOc1ccc(CC(=O)NO)cc1	44%	28µM*!	27%	-6%	-24%	-1%
COc1ccc(C2C(=O)N(C3CCCCCC3)CC(=O)N2Cc2ccc(C)cc2)cc1OC (configuration not stated)	?	-4%[59 µM]	0%	-22%	-16%	/
Cc1ncc(CO)c2c1Oc1nc(-c3ccc(F)cc3)nc(SCC(=O)N3CCCCC3)c1C2	31%	-8%[59 µM]	2%	-9%	-22%	/
COc1ccc(NC2CCCN(C(=O)COc3ccc(C)cc3)C2)cc1 (configuration not stated)	-28%	16µM*	13%	?	?	/
CN(C)C1(CNC(=O)Nc2ccccc2)CCCCC1	16%	-11%	-11%	0%	5%	/
O=C(CSC1=NCCS1)Nc1ccc(F)cc1	52%	12%	6%	-27%	0%	-2%
COC(=O)Nc1sc2c(c1C(=O)NCc1ccco1)CCC2	-3%	-24%[59 µM]	26%	56µM*	?	?
CCCCNCCOc1ccccc1-c1ccccc1	?	?	3%	3.5µM*	?	10%
Cc1ccc(C)c(N2CCN(C(=O)c3ccc4[nH]c(C)c(C)c4c3)CC2)c1	-17%	-8%[59 µM]	3%	79µM*	-13%	/
COc1ccc(C(=O)CN2C3=NCCCN3c3ccccc32)cc1OC	10%	45µM*	5%	-12%	-6%	1%
COc1ccc(-c2noc(CNC(=O)COc3cccc(C)c3C)n2)cc1	53%	-1%[59 µM]	-12%	-5%	2%	/
CCSC1(SCC)N=C(N)C2(C#N)C(c3ccc(F)cc3)C12C#N (configuration not stated)	44%	40µM*	8%	-6%	-23%	3%
CS(=O)(=O)c1ccc(C(=O)Nc2ccc(N3CCOCC3)cc2)c(Cl)c1	60%	-7%	29%	-13%	-13%	3%
Cc1ccc(/C=N/N2CCN(Cc3ccc(Cl)cc3)CC2)o1	-22%	50µM*	1%	?	?	/
COc1ccc(CN2CCc3nc(SCC(=O)Nc4cc(C)cc(C)c4)[nH]c(=O)c3C2)cc1	42%	?	-6%	0%	-1%	/
S=C(Nc1ccc2nc(-c3ccccn3)c(-c3ccccn3)nc2c1)N1CCCCCC1	57%	20µM*	-7%	-2%	-1%	24%
CCC12CCCN3CCC4(C(=C(C(=O)OC)C1)Nc1ccccc14)C32 (configuration not stated)	-11%	2.8µM*	-4%	?	?	-2%
O=[N+]([O-])c1ccccc1NCCOc1ccccc1	-38%	?	0%	?	22µM*	-30%
Cc1ccc(S(=O)(=O)c2nc(Nc3ccccc3)sc2Cl)cc1	-19%	?	29%	?	-4%	-2%
CC1CCN(c2nc3c(S(=O)(=O)c4cccc(Cl)c4)nnn3c3ccsc23)CC1	29%	-12%[59 µM]	-7%	-18%	?	/
CCCCNCCCOc1cc(Cl)ccc1Cl	14%	-34%[59 µM]	15%	-18%	-15%	/
NC(=S)N/N=C/c1ncc(C(F)(F)F)cc1Cl	42%	-28%	4%	?	50µM*	?
SMILES	HP1b binding inh	G9a inh	GLS inh	JMJD2A Tudor	BAZ2B block	L3MBTL1 block
COc1ccc(/C=C/C(=O)O)cc1Cl	29%	-4%	0%	-2%	4%	9%
Cc1ccccc1NC(=O)CSC(N)=O	38%	?	19%	-4%	-16%	11%
COc1ccc(C(NC(C)=O)c2cc(Cl)c3cccnc3c2O)cc1OC (configuration not stated)	30%	9%	-5%	56µM*	28µM*	-5%
CCN(CC)c1ccc(C=Nc2ccc(C)cc2C)c(O)c1	33%	/	3%	-10%	-15%	10%
O=C(Nc1ccccc1Br)N1CCN2CCCCC2C1 (configuration not stated)	27%	-23%[59 µM]	9%	6%	-11%	/
COc1ccc(C(=O)c2sc(Nc3ccccc3)nc2N)cc1OC	-24%	71µM*	?	?	-32%	/
Cc1ccc(OCC(O)CN2CCOCC2)c(C)c1 (configuration not stated)	1%	89µM*	2%	89µM*	-36%	9%
O=C(c1cc(S(=O)(=O)Nc2ccccc2F)c(Cl)cc1Cl)N1CCN(CCO)CC1	26%	?	0%	-8%	0%	/
CCc1ccc[n+](-c2[nH]c(=O)sc2/C=N/N=C(\[O-])c2ccncc2)c1	24%	40µM*	8%	-12%	?	/
COc1ccc(C2CC(C)(c3ccc(OC)cc3)Nc3ccccc3N2)cc1 (configuration not stated)	?	/	?	?	22µM*	-16%
COc1ccccc1-n1nc(-c2ccccc2)c2cnc3cc(C(F)(F)F)ccc3c21	19%	1%[59 µM]	15%	-18%	/	/
CCOc1ccc2nc(SC3CC(=O)N(c4ccccc4)C3=O)sc2c1 (configuration not stated)	76%	?	-7%	?	0%	0%
Cc1ccc(C(=O)Nc2cccc(C(F)(F)F)c2)cc1NC(=O)c1csc(-c2ccncc2)n1	26%	-34%[59 µM]	-1%	-26%	-31%	/
CNS(=O)(=O)c1cn(CC(=O)N2CCN(c3cccc(Cl)c3)CC2)cc1S(=O)(=O)NC	5%	0%[59 µM]	-1%	-21%	-16%	/
O=C1CCCCCN1Cc1nnc(SCc2nc3ccccc3s2)n1-c1ccccn1	38%	50µM*	-5%	-22%	-22%	-1%
